Screens from PubChem BioAssay.
Shown are actives, neighbours in structure and some others; about 3.8% of the full set was active somewhere.
MT1-MMP txn act: MT1-MMP promoter reporter activation – cell-based, luciferase luminescence, primary screen; AID 750, 2007; HT1080 MT1-MMP promoter luciferase reporter, overnight; hits give high values; 86,000 compounds, 0.16% hits; activation factor at 10 µM;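 active = activation factor of at least 2 for MT1-MMP transcription at 10 µM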
hDAT+cocaine: changed hDAT dopamine uptake under cocaine IC80, either direction, primary screen, cocaine antagonist project, cell-based, LLC-PK1 hDAT, [14C]-dopamine uptake, MLSMR; LLC-PK1 hDAT cells, [14C]-dopamine uptake with cocaine IC80; actives deviate in either direction; 110,000 compounds, 1.3% hits; Sodium-dependent dopamine transporter (Homo sapiens), Q01959; B-score at 10 µM;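 active = Z score or B-score, a plate-position-corrected score, falls beyond the plate's 99.7% confidence bounds, in either direction; inactive = both scores lie inside the 99.7% bounds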;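 also: scored against the spread of the other compound wells on the same plate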
ERa SRC1 inh: ERα–SRC-1 coactivator interaction inhibitors, primary screen, biochemical, TR-FRET, ERα LBD, estradiol-bound | Estrogen receptor (Homo sapiens), P03372 | TR-FRET ER-alpha LBD / SRC-1 peptide | inhibition, % at 25.6 µM | 86,000 compounds, 1.7% hits; in the data active = inhibition above about 50%;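 also: 0% = receptor plus peptide control and 100% = peptide only without receptor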
ERa SRC1 pot: enhancers of ERα–SRC-1 coactivator binding, primary screen, biochemical, TR-FRET, ERα LBD, low estradiol. coactivator binding (% of control), % at 25.6 µM. Estrogen receptor (Homo sapiens), P03372. AID 639, 2007. 86,000 compounds, 1.3% hits. TR-FRET ERalpha-LBD/SRC-Cy5 coactivator binding, 2 h; 100 = basal binding, no effect; in the data active = activity above about 200%;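 also: binding measured in presence of low estradiol as agonist stimulus; 0% = peptide alone without receptor and 100% = receptor with peptide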
ERb coact inh: inhibitors of ERβ-SRC1 coactivator interaction, primary screen, biochemical, TR-FRET, ERβ LBD, SRC-1 peptide. TR-FRET ER-beta LBD / SRC1-Cy5 peptide binding; receptor agonist-loaded with 1 µM estradiol. inhibition, % at 25.6 µM. 86,000 compounds, 1.3% hits. AID 633, 2007;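 active = compounds whose percent inhibition of the receptor-coactivator binding signal exceeds about 50% in the single-dose screen, limit read from the data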;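 also: 0% = receptor plus peptide wells without compound and 100% = peptide-only wells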
Numbers without * were called inactive; · = no result shown; [ ] = another dose, or the depositor's remark.

SMILES	MT1-MMP txn act	hDAT+cocaine	ERa SRC1 inh	ERa SRC1 pot	ERb coact inh
Cc1cc(SCC(=O)c2ccc3c(c2)OCO3)nc2ccccc12	1	1.12	15.6	440.7*[fluorescence artefact?]	4.2
CCOC(=O)c1c(C)[nH]c(C(=O)CSc2nnnn2-c2ccc(C)cc2)c1C	1.1	0.62	-1.6	122.7	-0.3
COc1ccc(NC(=O)c2ccccc2NC(=O)C2CCCO2)cc1 (stereo not drawn)	1	-9.04*	-2.6	92.5	0.3
COc1cc(CC(=O)OCC(=O)Nc2ncc(Cl)cc2Cl)cc(OC)c1OC	1	0.551	44.7	66.8	39.9
Cc1occc1C(=O)Nc1cccc2ccccc12	0.8	-0.161	-2.7	96.4	-5.9
CC(=NC1CCCCC1)C1=C(O)c2ccccc2C1=O	1	2.01*	-2.6	98.8	2.5
C=CCn1c(NC)cc(=O)n(C)c1=O	1	-9.14*	6.3	122.7	9.3
CCCc1c(C)c2cccc(C)c2[nH]c1=O	1	-0.027	9.0	96.0	3.5
O=C(NC1CCS(=O)(=O)C1)c1c(NC(=O)C2COc3ccccc3O2)sc2c1CCCC2 (stereo not drawn)	1.2	0.228	59.3*	147.5	31.7
CCOc1cc2[nH]c(=O)n(CCC(=O)N3CCN(c4ccccc4OC)CC3)c(=O)c2cc1OCC	1.1	-1.36	-4.0	102.0	0.7
Cc1ccc(SCc2cc(=O)[nH]c(/N=C(\N)Nc3ccc(C)c(C)c3)n2)cc1	·	-0.624	·	·	·
Cn1c(=O)c2c(nc(Br)n2CC(=O)c2cccs2)n(C)c1=O	1	0.388	-5.8	100.6	-7.1
Cc1nn(CC(O)COc2ccc3c(c2)CCC3)c(C)c1Br (stereo not drawn)	1.1	-0.405	-2.5	102.8	-5.0
Cc1ccc(C(=O)c2sc3nsc(C)c3c2N)cc1	1.7	-0.984	5.3	83.8	10.1
COc1ccc(S(=O)(=O)c2c(N)n(Cc3ccco3)c3nc4ccccc4nc23)cc1	1	2.25	83.3*[fluorescence artefact?]	37.1	78.2*[fluorescence artefact?]
Cc1cccc(OCC(=O)Nc2ccc(N3CCN(S(C)(=O)=O)CC3)cc2)c1C	1.2	0.268	0.3	125.5	9.5
O=C(CSc1nnc2scc(-c3ccc(Cl)cc3)n12)NCc1ccc2c(c1)OCO2	1.2	-0.00776	16.5	212.6*	-0.5
C#CCNC(=O)C1=C[C@H](c2ccc(Br)cc2)C[C@H](OCCCCO)O1	·	0.426	·	·	·
COc1cc2[nH]c(=O)n(CCC(=O)N3CCN(c4cc(Cl)ccc4C)CC3)c(=O)c2cc1OC	1	·	87.9*[fluorescence artefact?]	40.0	42.7
COc1ccc(NC(=O)c2cc(=O)c3ccccc3o2)cn1	1.1	-0.0425	5.1	109.0	-0.4
CS(=O)(=O)C1=C(O)C(=O)N(c2ccccc2)C1c1ccccc1 (stereo not drawn)	1	-0.567	4.5	104.7	-1.0
O=C(CCc1ccc(S(=O)(=O)N2CCOCC2)cc1)NCCCN1CCCC1=O	1.1	-0.739	22.0	93.8	57.9*[fluorescence artefact?]
COC1(OC)C=CC(=O)C=C1NC(=O)c1ccccc1OC(C)=O	·	-0.352	·	·	·
O=S(=O)(c1cccc(-c2cn3cccnc3n2)c1)N1CCCCCC1	1.1	0.378	58.0*	123.6	31.6
CN1C(=O)COc2ccc(C(=O)c3oc4ccccc4c3-c3cnc4c(c3)COc3ccccc3-4)cc21	1.1	1.79	15.7	317.4*[fluorescence artefact?]	21.1
CC(C)(C)c1ccc(Cn2nnc3c(=O)[nH]c(C4CCN(C(=O)Cc5cccs5)CC4)nc32)cc1	1	3.27*	-8.7	89.4	-5.3
O=C(Cc1cccs1)N1CCC(c2nc3c(nnn3Cc3ccccc3)c(=O)[nH]2)CC1	1	1.88	·	·	·
Cc1ccc2c(CC(=O)OCc3csc(C)n3)coc2c1	1.1	-7.4*	3.7	115.4	4.9
Cc1ccccc1OCC(=O)N(Cc1nc(-c2ccccc2)no1)C(C)C	1.3	0.823	-2.4	323.1*[fluorescence artefact?]	-6.0
C[C@@H]1NC(=O)c2cc([N+](=O)[O-])cc(I)c2OCC[C@@H](C(=O)NC(CC(=O)O)C(N)=O)NC(=O)[C@H](CC(N)=O)NC1=O (stereo partly drawn)	·	-0.556	·	·	·
